# According to the supplement of paper PMC12669032:
# Tested on: Roseburia intestinalis
# Experiment: growth AUC relative to DMSO control (median of replicates) (fraction); higher = more growth (less inhibition), active = hit call of the paper
# Settings: 20 µM; 24 h;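 active = AUC reduced over 20% with Padj below 0.05 in at least 2 of 3 replicates; inactive = otherwise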
# Procedure, shortened: (§1)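 Hourly OD600 readings over 24 h tracked anaerobic gut bacterial monocultures grown at 37 °C in mGAM from OD600 0.05 with 20 µM compound (1% DMSO). After the minimum OD was set to 0, area under the growth curve was normalised to the plate median of solvent-only wells, or to row and column medians on the industrial chemical plate. Values are medians of three biological replicates grown on separate days.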
row,Compound,growth AUC
1,"ClC1=C(Cl)C2(Cl)[C@H]3[C@@H]4O[C@@H]4[C@H](Cl)[C@H]3C1(Cl)C2(Cl)Cl (single isomer, unassigned; isomer b)",0.894 (inactive)
2,O=c1oc2ccccc2c(O)c1C1CC(c2ccc(OCc3ccc(C(F)(F)F)cc3)cc2)Cc2ccccc21 (mixture of isomers),0.411 (active)
3,COc1nc(C)nc(NC(=O)NS(=O)(=O)c2ccccc2CCC(F)(F)F)n1,0.98 (inactive)
4,CS/C(C)=N/OC(=O)N(C)SN(C)C(=O)O/N=C(\C)SC,1.01 (inactive)
5,CCN(C(=O)n1nnn(-c2ccccc2Cl)c1=O)C1CCCCC1,0.938 (inactive)
6,COc1cc(OC)n2nc(S(=O)(=O)Nc3c(Cl)ccc(C)c3Cl)nc2n1,0.999 (inactive)
7,O=C(O)c1nc(Cl)ccc1Cl,1.07 (inactive)
8,C=C(C)[C@H]1Cc2c(ccc3c2O[C@@H]2COc4cc(OC)c(OC)cc4[C@@H]2C3=O)O1,0.935 (inactive)
9,CCOP(=S)(OCC)Oc1cc(Cl)c(SC)cc1Cl,0.994 (inactive)
10,Cc1cccc(C)c1N,0.977 (inactive)
11,Cc1cccc2sc3nncn3c12,0.976 (inactive)
12,CCOC(=O)CCN(SN(C)C(=O)Oc1cccc2c1OC(C)(C)C2)C(C)C,1.02 (inactive)
13,OC(c1ccc(F)cc1)(c1cncnc1)c1ccccc1Cl (stereo unspecified),0.975 (inactive)
14,CNC(=O)Oc1ccc(N(C)C)c(C)c1,0.949 (inactive)
15,CC1(C(=O)Nc2ccc(O)c(Cl)c2Cl)CCCCC1,0.86 (inactive)
16,COP(=S)(OC)Oc1ccc(S(=O)(=O)N(C)C)cc1,0.971 (inactive)
17,CC1(C)C(C=C(Cl)Cl)C1C(=O)OC(C#N)c1ccc(F)c(Oc2ccccc2)c1 (mixture of isomers),0.916 (inactive)
18,O=C(O)C(F)(F)C(F)(F)C(F)(F)C(F)(F)C(F)(F)C(F)(F)F,1.03 (inactive)
19,ClC1=C(Cl)C(Cl)(C2(Cl)C(Cl)=C(Cl)C(Cl)=C2Cl)C(Cl)=C1Cl,0.91 (inactive)

row,Compound,growth AUC
1,COP(=S)(OC)SC(CC(=O)O)C(=O)O (stereo unspecified),1.02 (inactive)
2,Nc1cc(Cl)cc(C(=O)O)c1Cl,1.04 (inactive)
3,"ClC1=C(Cl)C2(Cl)[C@H]3[C@H]4O[C@H]4[C@H](Cl)[C@H]3C1(Cl)C2(Cl)Cl (single isomer, unassigned; isomer a)",0.954 (inactive)
4,CNC(=O)ON=C(CS(C)=O)C(C)(C)C (stereo unspecified),0.974 (inactive)
5,CCCCCCCCn1sccc1=O,0.449 (active)
6,Cc1ccccc1[N+](=O)[O-],0.969 (inactive)
7,O=[N+]([O-])c1ccc(O)c([N+](=O)[O-])c1,0.912 (inactive)
8,CC1=NNC(=O)N(/N=C/c2cccnc2)C1,1.01 (inactive)
9,Nc1nc(N)[nH]c(=O)n1,0.981 (inactive)
10,CC1(C)CC/C(=C\c2ccc(Cl)cc2)C1(O)Cn1cncn1 (stereo unspecified),1.02 (inactive)
11,CC(C)(C)N(NC(=O)c1ccc(Cl)cc1)C(=O)c1ccccc1,1.08 (inactive)
12,Cc1nc(N(C)C)nc(OC(=O)N(C)C)c1C,0.988 (inactive)
13,CCCCNC(=O)n1c(NC(=O)OC)nc2ccccc21,0.985 (inactive)
14,CCOc1ccc(C(C)(C)COCc2cccc(Oc3ccccc3)c2)cc1,0.975 (inactive)
15,CCS(=O)c1c(C#N)nn(-c2c(Cl)cc(C(F)(F)F)cc2Cl)c1N (stereo unspecified),1.01 (inactive)
16,Nc1c([N+](=O)[O-])ccc(Oc2ccccc2)c1Cl,0.988 (inactive)
17,CNc1cnn(-c2cccc(C(F)(F)F)c2)c(=O)c1Cl,1.03 (inactive)
18,CCC(C)[C@H]1O[C@]2(C=C[C@@H]1C)C[C@@H]1C[C@@H](C/C=C(\C)[C@@H](O[C@H]3C[C@H](OC)[C@@H](O[C@H]4C[C@H](OC)[C@@H](O)[C@H](C)O4)[C@H](C)O3)[C@@H](C)/C=C/C=C3\CO[C@@H]4[C@H](O)C(C)=C[C@@H](C(=O)O1)[C@]34O)O2.CO[C@H]1C[C@H](O[C@H]2[C@H](C)O[C@@H](O[C@@H]3/C(C)=C/C[C@@H]4C[C@@H](C[C@]5(C=C[C@H](C)[C@@H](C(C)C)O5)O4)OC(=O)[C@@H]4C=C(C)[C@@H](O)[C@H]5OC/C(=C\C=C\[C@@H]3C)[C@]54O)C[C@@H]2OC)O[C@@H](C)[C@@H]1O (stereo partly specified),0.571 (active)
19,C#CCN1CC(=O)N(COC(=O)C2C(C=C(C)C)C2(C)C)C1=O (mixture of isomers),1.04 (inactive)

# Tested on: Streptococcus salivarius
# Experiment: as above
# Settings: 20 µM; 24 h
# Procedure, shortened: as §1
row,Compound,growth AUC
1,"ClC1=C(Cl)C2(Cl)[C@H]3[C@@H]4O[C@@H]4[C@H](Cl)[C@H]3C1(Cl)C2(Cl)Cl (single isomer, unassigned; isomer b)",0.961 (inactive)
2,O=c1oc2ccccc2c(O)c1C1CC(c2ccc(OCc3ccc(C(F)(F)F)cc3)cc2)Cc2ccccc21 (mixture of isomers),0.212 (active)
3,COc1nc(C)nc(NC(=O)NS(=O)(=O)c2ccccc2CCC(F)(F)F)n1,0.989 (inactive)
4,CS/C(C)=N/OC(=O)N(C)SN(C)C(=O)O/N=C(\C)SC,0.955 (inactive)
5,CCN(C(=O)n1nnn(-c2ccccc2Cl)c1=O)C1CCCCC1,0.971 (inactive)
6,COc1cc(OC)n2nc(S(=O)(=O)Nc3c(Cl)ccc(C)c3Cl)nc2n1,0.954 (inactive)
7,O=C(O)c1nc(Cl)ccc1Cl,1.02 (inactive)
8,C=C(C)[C@H]1Cc2c(ccc3c2O[C@@H]2COc4cc(OC)c(OC)cc4[C@@H]2C3=O)O1,1.02 (inactive)
9,CCOP(=S)(OCC)Oc1cc(Cl)c(SC)cc1Cl,1.01 (inactive)
10,Cc1cccc(C)c1N,1.04 (inactive)
11,Cc1cccc2sc3nncn3c12,1.02 (inactive)
12,CCOC(=O)CCN(SN(C)C(=O)Oc1cccc2c1OC(C)(C)C2)C(C)C,0.998 (inactive)
13,OC(c1ccc(F)cc1)(c1cncnc1)c1ccccc1Cl (stereo unspecified),0.996 (inactive)
14,CNC(=O)Oc1ccc(N(C)C)c(C)c1,0.992 (inactive)
15,CC1(C(=O)Nc2ccc(O)c(Cl)c2Cl)CCCCC1,0.967 (inactive)
16,COP(=S)(OC)Oc1ccc(S(=O)(=O)N(C)C)cc1,1.04 (inactive)
17,CC1(C)C(C=C(Cl)Cl)C1C(=O)OC(C#N)c1ccc(F)c(Oc2ccccc2)c1 (mixture of isomers),0.974 (inactive)
18,O=C(O)C(F)(F)C(F)(F)C(F)(F)C(F)(F)C(F)(F)C(F)(F)F,1.02 (inactive)
19,ClC1=C(Cl)C(Cl)(C2(Cl)C(Cl)=C(Cl)C(Cl)=C2Cl)C(Cl)=C1Cl,0.962 (inactive)

row,Compound,growth AUC
1,COP(=S)(OC)SC(CC(=O)O)C(=O)O (stereo unspecified),1.03 (inactive)
2,Nc1cc(Cl)cc(C(=O)O)c1Cl,1.02 (inactive)
3,"ClC1=C(Cl)C2(Cl)[C@H]3[C@H]4O[C@H]4[C@H](Cl)[C@H]3C1(Cl)C2(Cl)Cl (single isomer, unassigned; isomer a)",0.976 (inactive)
4,CNC(=O)ON=C(CS(C)=O)C(C)(C)C (stereo unspecified),0.989 (inactive)
5,CCCCCCCCn1sccc1=O,0.815 (inactive)
6,Cc1ccccc1[N+](=O)[O-],1.01 (inactive)
7,O=[N+]([O-])c1ccc(O)c([N+](=O)[O-])c1,0.992 (inactive)
8,CC1=NNC(=O)N(/N=C/c2cccnc2)C1,1.04 (inactive)
9,Nc1nc(N)[nH]c(=O)n1,1 (inactive)
10,CC1(C)CC/C(=C\c2ccc(Cl)cc2)C1(O)Cn1cncn1 (stereo unspecified),0.993 (inactive)
11,CC(C)(C)N(NC(=O)c1ccc(Cl)cc1)C(=O)c1ccccc1,0.987 (inactive)
12,Cc1nc(N(C)C)nc(OC(=O)N(C)C)c1C,1 (inactive)
13,CCCCNC(=O)n1c(NC(=O)OC)nc2ccccc21,0.999 (inactive)
14,CCOc1ccc(C(C)(C)COCc2cccc(Oc3ccccc3)c2)cc1,0.983 (inactive)
15,CCS(=O)c1c(C#N)nn(-c2c(Cl)cc(C(F)(F)F)cc2Cl)c1N (stereo unspecified),1.06 (inactive)
16,Nc1c([N+](=O)[O-])ccc(Oc2ccccc2)c1Cl,0.929 (inactive)
17,CNc1cnn(-c2cccc(C(F)(F)F)c2)c(=O)c1Cl,0.976 (inactive)
18,CCC(C)[C@H]1O[C@]2(C=C[C@@H]1C)C[C@@H]1C[C@@H](C/C=C(\C)[C@@H](O[C@H]3C[C@H](OC)[C@@H](O[C@H]4C[C@H](OC)[C@@H](O)[C@H](C)O4)[C@H](C)O3)[C@@H](C)/C=C/C=C3\CO[C@@H]4[C@H](O)C(C)=C[C@@H](C(=O)O1)[C@]34O)O2.CO[C@H]1C[C@H](O[C@H]2[C@H](C)O[C@@H](O[C@@H]3/C(C)=C/C[C@@H]4C[C@@H](C[C@]5(C=C[C@H](C)[C@@H](C(C)C)O5)O4)OC(=O)[C@@H]4C=C(C)[C@@H](O)[C@H]5OC/C(=C\C=C\[C@@H]3C)[C@]54O)C[C@@H]2OC)O[C@@H](C)[C@@H]1O (stereo partly specified),0.961 (inactive)
19,C#CCN1CC(=O)N(COC(=O)C2C(C=C(C)C)C2(C)C)C1=O (mixture of isomers),0.943 (inactive)
